Test results from the supplement of paper PMC11628255, “Interference of metal ions on the bioluminescent signal of firefly, Renilla, and NanoLuc luciferases in high-throughput screening assays” (Frontiers in Chemistry, 2024).
± gives the standard deviation of the averaged measurements.

Legend:
[1] = system: Renilla luciferase (RLuc); experiment: residual bioluminescent signal relative to negative (DMSO) control; higher = less interference (more residual luciferase signal)
How it was run: (§1)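 In triplicate wells of 384-well plates, each metal salt (0.01, 1 and 5 mM final, prepared in water) was pre-incubated with purified firefly, NanoLuc or Renilla luciferase for 10 min at room temperature in either screening or HEPES buffer. Readings of luminescence were taken 10 min after the substrate went in. The residual signal for a well is its luminescence relative to the mean of vehicle-only wells on the same plate, as a percentage.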

[2] = system: NanoLuc luciferase (NLuc); experiment: as above
How it was run: as §1

[3] = metal salt concentration 0.01 mM, HEPES conditions (100 mM HEPES, 0.05% BSA, 0.3 M sodium ascorbate, pH 7.5)
[4] = metal salt concentration 0.01 mM, screening conditions (50 mM Tris-HCl, […] KH2PO4, […] NaCl, 0.25 mM EDTA, 0.1% BSA, 0.3 M sodium ascorbate, pH 7.4)
[5] = metal salt concentration 1 mM, HEPES conditions (100 mM HEPES, 0.05% BSA, 0.3 M sodium ascorbate, pH 7.5)
[6] = metal salt concentration 1 mM, screening conditions (50 mM Tris-HCl, […] KH2PO4, […] NaCl, 0.25 mM EDTA, 0.1% BSA, 0.3 M sodium ascorbate, pH 7.4)
[7] = metal salt concentration 5 mM, HEPES conditions (100 mM HEPES, 0.05% BSA, 0.3 M sodium ascorbate, pH 7.5)
[8] = metal salt concentration 5 mM, screening conditions (50 mM Tris-HCl, […] KH2PO4, […] NaCl, 0.25 mM EDTA, 0.1% BSA, 0.3 M sodium ascorbate, pH 7.4)
[9] = metal salt concentration 0.01 mM, HEPES conditions (100 mM HEPES, 0.1% BSA, pH 7.5)
[10] = metal salt concentration 0.01 mM, screening conditions (PBS, 0.1% BSA, pH 7.4)
[11] = metal salt concentration 1 mM, HEPES conditions (100 mM HEPES, 0.1% BSA, pH 7.5)
[12] = metal salt concentration 1 mM, screening conditions (PBS, 0.1% BSA, pH 7.4)
[13] = metal salt concentration 5 mM, HEPES conditions (100 mM HEPES, 0.1% BSA, pH 7.5)
[14] = metal salt concentration 5 mM, screening conditions (PBS, 0.1% BSA, pH 7.4)

Structure (SMILES): [Cl][Fe][Cl] [iron(II) chloride]
- residual bioluminescent signal [1, 3]: 62.9 ± 8.6%
- residual bioluminescent signal [1, 4]: 85.9 ± 6.2%
- residual bioluminescent signal [1, 5]: 1.9 ± 1.7%
- residual bioluminescent signal [1, 6]: 3.45 ± 1.9%
- residual bioluminescent signal [1, 7]: 0.774 ± 0.53%
- residual bioluminescent signal [1, 8]: 0.404 ± 0.27%

Structure (SMILES): O.O.O.O.O.O.O.O=S(=O)([O-])[O-].[Mg+2] [magnesium sulfate]
- residual bioluminescent signal [1, 3]: 85.7 ± 4.6%
- residual bioluminescent signal [1, 4]: 88.5 ± 5.2%
- residual bioluminescent signal [1, 5]: 99.3 ± 11%
- residual bioluminescent signal [1, 6]: 93.1 ± 12%
- residual bioluminescent signal [1, 7]: 97.7 ± 5.9%
- residual bioluminescent signal [1, 8]: 109 ± 27%

Structure (SMILES): O=C([O-])[O-].[Cs+].[Cs+] [caesium carbonate]
- residual bioluminescent signal [2, 9]: 99.36 ± 0.78%
- residual bioluminescent signal [2, 10]: 98.8 ± 6.6%
- residual bioluminescent signal [2, 11]: 96.5 ± 3.1%
- residual bioluminescent signal [2, 12]: 102 ± 3%
- residual bioluminescent signal [2, 13]: 91.4 ± 3.5%
- residual bioluminescent signal [2, 14]: 92.2 ± 2.9%
- residual bioluminescent signal [1, 3]: 91.5 ± 6.8%
- residual bioluminescent signal [1, 4]: 94.9 ± 6.5%
- residual bioluminescent signal [1, 5]: 100 ± 11%
- residual bioluminescent signal [1, 6]: 93 ± 4.2%
- residual bioluminescent signal [1, 7]: 87.4 ± 1.1%
- residual bioluminescent signal [1, 8]: 87.8 ± 5.2%

Structure (SMILES): O.O.O.O.O.O.O.O.O.O.O=S(=O)([O-])[O-].[Na+].[Na+] [sodium sulfate]
- residual bioluminescent signal [2, 9]: 96 ± 3.7%
- residual bioluminescent signal [2, 10]: 96.8 ± 5%
- residual bioluminescent signal [2, 11]: 96.8 ± 4%
- residual bioluminescent signal [2, 12]: 96 ± 4.3%
- residual bioluminescent signal [2, 13]: 98.4 ± 1.1%
- residual bioluminescent signal [2, 14]: 95.6 ± 4.4%
- residual bioluminescent signal [1, 3]: 112 ± 4.9%
- residual bioluminescent signal [1, 4]: 111 ± 1.9%
- residual bioluminescent signal [1, 5]: 75.1 ± 66%
- residual bioluminescent signal [1, 6]: 108 ± 9.8%
- residual bioluminescent signal [1, 7]: 118 ± 11%
- residual bioluminescent signal [1, 8]: 109 ± 13%

Structure (SMILES): CC#N.CC#N.CC#N.CC#N.F[B-](F)(F)F.[Cu+] [tetrakis(acetonitrile)copper(I) tetrafluoroborate]
- residual bioluminescent signal [2, 9]: 92.6 ± 2.9%
- residual bioluminescent signal [2, 10]: 90 ± 3%
- residual bioluminescent signal [2, 11]: 0.251 ± 0.095%
- residual bioluminescent signal [2, 12]: 0.838 ± 0.074%
- residual bioluminescent signal [2, 13]: 0.149 ± 0.095%
- residual bioluminescent signal [2, 14]: 0.354 ± 0.31%
- residual bioluminescent signal [1, 3]: 98.7 ± 11%
- residual bioluminescent signal [1, 4]: 103 ± 2.8%
- residual bioluminescent signal [1, 5]: 0.774 ± 0.32%
- residual bioluminescent signal [1, 6]: 0.538 ± 0.36%
- residual bioluminescent signal [1, 7]: 1.06 ± 0.76%
- residual bioluminescent signal [1, 8]: 0.628 ± 0.43%

Structure (SMILES): O=S(=O)([O-])[O-].[Fe+2] [iron(II) sulfate]
- residual bioluminescent signal [1, 3]: 83.1 ± 2.5%
- residual bioluminescent signal [1, 4]: 99.5 ± 4%
- residual bioluminescent signal [1, 5]: 2.25 ± 0.97%
- residual bioluminescent signal [1, 6]: 13.5 ± 2.4%
- residual bioluminescent signal [1, 7]: 0.704 ± 0.68%
- residual bioluminescent signal [1, 8]: 0.762 ± 0.34%

Structure (SMILES): [Cl-].[Na+] [sodium chloride]
- residual bioluminescent signal [1, 3]: 97.4 ± 13%
- residual bioluminescent signal [1, 4]: 91.3 ± 5.2%
- residual bioluminescent signal [1, 5]: 104 ± 18%
- residual bioluminescent signal [1, 6]: 88.6 ± 1.3%
- residual bioluminescent signal [1, 7]: 111 ± 5%
- residual bioluminescent signal [1, 8]: 94.4 ± 11%

Structure (SMILES): [Cl][Pt-2]([Cl])([Cl])[Cl].[K+].[K+] [potassium tetrachloroplatinate(II)]
- residual bioluminescent signal [1, 3]: 93.6 ± 1.9%
- residual bioluminescent signal [1, 4]: 96.1 ± 1.4%
- residual bioluminescent signal [1, 5]: 16.3 ± 9.4%
- residual bioluminescent signal [1, 6]: 8.11 ± 2.9%
- residual bioluminescent signal [1, 7]: 3.38 ± 2.1%
- residual bioluminescent signal [1, 8]: 1.17 ± 0.82%

Structure (SMILES): [Cl][Fe]([Cl])[Cl] [iron(III) chloride]
- residual bioluminescent signal [1, 3]: 91.5 ± 7.9%
- residual bioluminescent signal [1, 4]: 94.1 ± 10%
- residual bioluminescent signal [1, 5]: 2.32 ± 0.56%
- residual bioluminescent signal [1, 6]: 39.9 ± 12%
- residual bioluminescent signal [1, 7]: 0.985 ± 0.12%
- residual bioluminescent signal [1, 8]: 0.807%

Structure (SMILES): O=S(=O)([O-])[O-].[Mn+2] [manganese(II) sulfate]
- residual bioluminescent signal [1, 3]: 112 ± 9.2%
- residual bioluminescent signal [1, 4]: 103 ± 12%
- residual bioluminescent signal [1, 5]: 101 ± 3.7%
- residual bioluminescent signal [1, 6]: 102 ± 5.1%
- residual bioluminescent signal [1, 7]: 71.9 ± 9.5%
- residual bioluminescent signal [1, 8]: 108.6 ± 0.66%

Structure (SMILES): O=C([O-])[O-].[K+].[K+] [potassium carbonate]
- residual bioluminescent signal [2, 9]: 91.3 ± 2.9%
- residual bioluminescent signal [2, 10]: 100 ± 4%
- residual bioluminescent signal [2, 11]: 92.1 ± 8.9%
- residual bioluminescent signal [2, 12]: 97.6 ± 3%
- residual bioluminescent signal [2, 13]: 95.6 ± 1.7%
- residual bioluminescent signal [2, 14]: 96.6 ± 3.6%
- residual bioluminescent signal [1, 3]: 90.4 ± 4.2%
- residual bioluminescent signal [1, 4]: 88.9 ± 2.2%
- residual bioluminescent signal [1, 5]: 93.2 ± 9.6%
- residual bioluminescent signal [1, 6]: 92.2 ± 5.6%
- residual bioluminescent signal [1, 7]: 96.4 ± 7%
- residual bioluminescent signal [1, 8]: 76.8 ± 4.4%
